C diff HTS = C. difficile growth inhibition; Clostridium difficile clinical isolate growth, OD600, 24 h; hits give low values; growth activity, negative = inhibition, % at 16 µg/mL (by protocol); 86,000 compounds, 0.25% hits;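 active means mean growth activity at or below -80% and every replicate also at or below -80%; inconclusive means mean at or below -80% but some replicate above -80%; inactive means mean growth activity above -80%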;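 further: 0% = DMSO wells and -100% = levofloxacin 16 µg/mL wells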
Pf Dd2 inh = blocks growth of Plasmodium falciparum Dd2 parasites. P. falciparum Dd2 growth, SYBR Green, 72 h; hits give low values. activity change, % at 10 µM. 94,000 compounds, 2.3% hits. AID 1159554; in the data active means activity change below about -80%; inconclusive means no clear call, values can overlap the other calls
T cruzi growth-1 = inhibitors of T. cruzi proliferation | inhibition, % at 8.34 µM | 77,000 compounds, 5.9% hits | T. cruzi beta-gal in NIH3T3, GalScreen luminescence, 90 h | AID 624255;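 active means mean inhibition above about 93%, with at least 55% of replicates each passing it, limit read from the data, passing the limit was not always enough; inconclusive means only one of those two conditions holds; inactive means neither condition holds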
T cruzi growth-2 = inhibitors of T. cruzi proliferation. inhibition, % at 8.35 µM. shares compounds with T cruzi growth-1. 5,600 compounds, 72% hits. T. cruzi beta-gal in NIH3T3, GalScreen luminescence, 90 h;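 active means mean replicate inhibition above about 95% and at least 55% of replicates individually reaching it, limit read from the data; inconclusive means only one of the two criteria is met; inactive means neither criterion is met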
T cruzi growth-3 = inhibitors of T. cruzi proliferation. 5,600 compounds, 21% hits. AID 651740. T. cruzi beta-gal in NIH3T3, GalScreen luminescence, 90 h. shares compounds with T cruzi growth-1. inhibition, % at 2.09 µM;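 active means mean inhibition above about 95%, with at least 55% of replicates also reaching it, limit read from the data; inconclusive means meets just one of the two conditions; inactive means meets neither condition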;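 further: plate controls were neutral control median for no effect and positive control median for full effect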
NIH3T3 tox = NIH/3T3 (mouse) viability loss. cytotoxicity (signal decrease), % at 8.35 µM. NIH/3T3 viability, CellTiter-Glo ATP luminescence, 90 h. AID 651742. shares compounds with T cruzi growth-1. 5,600 compounds, 14% hits;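 active means mean signal decrease across replicates above about 35% based on untreated-well scatter, with enough replicates individually passing, limit read from the data; inconclusive means no rule stated though some were filed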;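 further: 0% = median of neutral control wells and 100% = median of positive control wells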
3T3 cytotox 2 = kills mouse NIH/3T3 fibroblasts. NIH/3T3 viability, CellTiter-Glo ATP luminescence, 90 h. inhibition, % at 24.9 µM. 5,600 compounds, 56% hits. shares compounds with T cruzi growth-1;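 active means mean loss of cell viability signal at or above a set limit, and enough replicates individually reaching it; inconclusive means meets only the mean limit or only the replicate share; inactive means meets neither condition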;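 further: 0% = median of neutral control wells and 100% = median of positive control wells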
* = called active by the depositor; u = inconclusive; x = no result shown. Most compounds without a hit are left out; they make up all but 6.7% or so of the library.

SMILES | C diff HTS | Pf Dd2 inh | T cruzi growth-1 | T cruzi growth-2 | T cruzi growth-3 | NIH3T3 tox | 3T3 cytotox 2
CC=Cc1ccc2n(c1=O)C[C@@H]1[C@@H](CO)[C@H](C(=O)NC3CCC3)[C@H]2N1C(=O)c1ccccn1 (mixture of isomers) | 1 | x | -28 | x | x | x | x
O=S(=O)(c1cccs1)N1CCCCN2[C@H](CO)[C@@H](c3ccc(Br)cc3)[C@H]2C1 | -1 | -11 | 92 | x | x | x | x
OC[C@@H]1[C@@H](c2ccc(-c3ccc(F)cc3)cc2)[C@H]2CN(Cc3ccncc3)CCCCN12 | 0 | -48 | 77 | x | x | x | x
C[C@@H]1CN([C@@H](C)CO)S(=O)(=O)c2ccc(-c3ccncc3)cc2O[C@H]1CN(C)Cc1ccccn1 | -4 | -43 | 114* | 105* | 103* | 33 | 36*
COc1ccc(CN(C)C[C@@H]2OCCCC[C@H](C)Oc3ccc(NC(=O)Nc4ccc5c(c4)OCO5)cc3C(=O)N([C@H](C)CO)C[C@@H]2C)cc1 | x | -68 | 101* | 94 | 106* | 30 | 107*
C[C@@H]1CN([C@@H](C)CO)S(=O)(=O)c2ccc(-c3ccncc3)cc2O[C@@H]1CN(C)Cc1ccccn1 | -3 | -5 | 86 | x | x | x | x
C[C@@H]1CN([C@@H](C)CO)S(=O)(=O)c2ccc(C#CCC3CCCC3)cc2O[C@@H]1CN(C)C(=O)CC1CC1 | 15 | -48 | 120* | 89 | 94 | 25 | 107*
C[C@@H](O)C#Cc1ccc2c(c1)O[C@H](CN(C)Cc1ccccc1)[C@@H](C)CN([C@@H](C)CO)S2(=O)=O | -4 | -49 | 40 | x | x | x | x
C[C@H]1CN([C@@H](C)CO)C(=O)c2cc(NC(=O)Cc3ccccc3)ccc2O[C@H]1CN(C)Cc1ccc(C(=O)Nc2ccccc2N)cc1 | 2 | -68 | u | 78 | 36 | 7 | u
COc1ccc2c3c(n(C)c2c1)[C@@H](CO)N(C(=O)c1ccncc1)CC31CN(CC2CC2)C1 | -6 | 2 | x | x | x | x | x
CC(C)NC(=O)N(C)C[C@@H]1Oc2cc(-c3ccncc3)ccc2S(=O)(=O)N([C@H](C)CO)C[C@H]1C | 2 | -6 | 119* | u | 74 | 11 | 12
CC(C)CC#Cc1ccc2c(c1)O[C@H](CN(C)CC1CC1)[C@H](C)CN([C@@H](C)CO)S2(=O)=O | 13 | -47 | u | 100* | 90 | 40* | 107*
COc1ccc(S(=O)(=O)Nc2ccc3c(c2)C(=O)N([C@H](C)CO)C[C@H](C)[C@@H](CN(C)S(=O)(=O)c2ccc(OC)cc2)OCCCC[C@@H](C)O3)cc1 | -5 | -20 | 53 | x | x | x | x
N#C[C@H]1[C@@H](c2ccc(C#CC3CCCC3)cc2)[C@H](CO)N1C(=O)c1cccc(F)c1 | 56 | -59 | x | x | x | x | x
O=C(C1CCC1)N1CCCCN2[C@H](CO)[C@@H](c3ccc(C#CC4(O)CCCC4)cc3)[C@H]2C1 | -6 | 11 | -20 | x | x | x | x
C[C@H](CO)N1C[C@H](C)[C@@H](CN(C)S(=O)(=O)c2cn(C)cn2)Oc2ccc(NC(=O)CCN3CCOCC3)cc2C1=O | 0 | 15 | 80 | x | x | x | x
C[C@@H]1CN([C@@H](C)CO)C(=O)c2cc(NC(=O)Nc3cccc4ccccc34)ccc2O[C@@H]1CN(C)Cc1ccccc1 | 4 | 5 | 66 | x | x | x | x
CN1c2ccc(-c3ccc(F)cc3)cc2[C@H]2[C@H](CCN2C(=O)c2ccncc2)[C@@H]1CO | -8 | 1 | u | 110* | 46 | 4 | u
C[C@@H]1CCCCO[C@@H](CN(C)C(=O)Nc2ccc(C(F)(F)F)cc2)[C@H](C)CN([C@@H](C)CO)C(=O)c2cc(NS(=O)(=O)c3ccc(F)cc3)ccc2O1 | 0 | -6 | 84 | x | x | x | x
CO[C@H]1CN(C)C(=O)c2cc(NC(=O)C3CCC3)ccc2OC[C@H](C)N(Cc2cccnc2)C[C@H]1C | x | -12 | 27 | x | x | x | x
C[C@@H]1CN([C@@H](C)CO)S(=O)(=O)c2ccc(C#Cc3ccccc3)cc2O[C@H]1CN(C)S(=O)(=O)c1cn(C)cn1 | -8 | -75 | 72 | x | x | x | x
C[C@H]1CN([C@@H](C)CO)S(=O)(=O)c2ccc(-c3ccc(C#N)cc3)cc2O[C@@H]1CN(C)C(=O)Nc1cc(F)ccc1F | 6 | -60 | 108* | 92 | 41 | 32 | 75*
C[C@H]1CN([C@@H](C)CO)C(=O)c2cc(NS(=O)(=O)c3ccc(Cl)cc3)ccc2O[C@@H]1CN(C)S(=O)(=O)c1ccc(Cl)cc1 | 1 | -51 | 3 | x | x | x | x
C[C@H]1CN([C@@H](C)CO)C(=O)c2cc(NC(=O)C3CCCCC3)ccc2O[C@H]1CN(C)Cc1ccc(-c2ccccc2)cc1 | x | -15 | 47 | x | x | x | x
C[C@@H]1CN([C@@H](C)CO)C(=O)c2cc(C#CCc3ccccc3)cnc2O[C@@H]1CN(C)Cc1cccnc1 | -7 | -53 | 101* | 79 | -10 | -10 | -9
SMILES | C diff HTS | Pf Dd2 inh | T cruzi growth-1 | T cruzi growth-2 | T cruzi growth-3 | NIH3T3 tox | 3T3 cytotox 2
Cc1ccccc1-c1ccc(C2[C@@H]3CN(Cc4cncnc4)C[C@H]2N3)cc1 (some centres undefined) | -7 | -10 | x | x | x | x | x
C[C@H](CO)N1C[C@H](C)[C@@H](CN(C)Cc2ccc(Cl)c(Cl)c2)Oc2ccc(NC(=O)C3CC3)cc2CC1=O | 2 | -16 | 115* | 105* | 53 | 0 | 6
C[C@H]1CN([C@@H](C)CO)C(=O)c2cc(C#CC3CCCCC3)cnc2O[C@@H]1CN(C)S(=O)(=O)c1ccc(F)cc1 | 1 | -41 | 108* | 100* | 91 | 13 | 95*
CN1c2ccc(-c3cccc(C#N)c3)cc2[C@@H]2[C@@H](CCN2S(=O)(=O)c2ccccc2)[C@@H]1CO | 9 | -4 | 116* | 99* | 85 | 51* | 14
Cc1noc(C)c1S(=O)(=O)Nc1ccc2c(c1)C(=O)N([C@H](C)CO)C[C@@H](C)[C@H](CN(C)Cc1ccc(C(F)(F)F)cc1)OCCCC[C@H](C)O2 | 9 | -57 | 95 | x | x | x | x
COc1ccc(S(=O)(=O)N(C)C[C@H]2Oc3cc(C#CC4CCCCC4)ccc3S(=O)(=O)N([C@@H](C)CO)C[C@@H]2C)cc1 | x | -50 | 57 | x | x | x | x
C[C@@H]1CN([C@H](C)CO)C(=O)c2cc(Br)cnc2O[C@H]1CN(C)C(=O)Nc1ccc(F)cc1 | 1 | 33 | -153 | x | x | x | x
C[C@H]1CN([C@@H](C)CO)S(=O)(=O)c2ccc(C#Cc3ccccc3F)cc2O[C@H]1CN(C)CC1CCOCC1 | 2 | -51 | x | x | x | x | x
